Source: PubChem BioAssay AID1471 (National Center for Advancing Translational Sciences (NCATS), 2008)
Out of some 230,000 compounds screened, about 310 (0.13%) were called active. Inconclusive results (about 2%) are left out. The list comes from a sample in which actives are over-represented; it also holds similar structures and randomly drawn compounds. Values without a mark were called inactive. Calls come from the whole dose curve; as a rule, active = well fitted activation curve with a large enough effect; inconclusive = small, poorly fitted or top-dose-only effect; inactive = no such curve, though single readings can be large or run the other way.

assay: qHTS Multiplex Assay to Identify Dual Action Probes in a Cell Model of Huntington: Cytoprotection (ATP); settings: PC12 HTT-Q103 induced, ATP luminescence, 40 h; series mostly up to 56.4 µM; cytoprotection (ATP increase): at the top concentration; note: nearly all actives have a fitted effect of over 45% in size;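 for cytoprotection (ATP increase): toxic huntingtin expression switched on by the ecdysone agonist tebufenozide; % of control where 0% means no effect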
Source text: NIH Chemical Genomics Center [NCGC]
NIH Molecular Libraries Probe Production centers Network [MLPCN]
Assay Submitter (PI): Wei Zheng
Huntington's disease is a neurodegenerative disorder caused by a trinucleotide repeat expansion in Exon 1 of the Huntingtin gene. The CAG trinucleotide encodes glutamine and polyglutamine expansions cause cell death in selective areas of the brain. Huntington polyglutamine repeats have the tendency to form aggregates which are observable in later stages of the disease. The exact nature of the aggregates, whether toxic, protective, or insignificant, is unclear.
A stable PC12 cell line containing a gene fusion of Exon 1 of the Huntingtin gene linked to GFP under the control of the inducible ecdysone promoter were used as the cell-based model of Huntington Disease for high throughput screening. Exon 1 of the Huntingtin gene contained an expansion of 103 polyglutamines (Q103) which, when expressed, caused cell death and distinct, bright GFP aggregates. The amount of cell death and the size and intensity of GFP aggregates increased over time and induction level. The cell death were quantified with a measurement of ATP content in the cells. A maximal 40-50% of cell death was observed when the Huntington gene was induced in this cell line.
We optimized this assay in a homogeneous 1536 well format. A quantitative high throughput screen (qHTS) was conducted on the PC12 cells which were induced to express the toxic fusion construct. Small molecules which prevented cell death were identified by using a luminescent ATP quantification method (Perkin Elmer's ATPlite).
PC12 cells stably containing a construct with an ecdysone inducible promoter expressing GFP fused to the exon 1 of HTTQ103 (Huntington protein which containing a 103 ployglutamine expansion) were used.
NCGC Assay Protocol Summary:
Sequence, Parameter, Description
1, Reagent, 5 uL 1500 cells/well 1536 TC treated White clear bottom plate
2, Compound, 23 nL Tebufenozide inducer (100 nM final) to all columns
3, Compound, 23 nL 40 uM to 0.5 nM Libraries
5, Reagent, 5 ul ATPLite cell death assay reagent
6, Detector, 4 sec integration with a Viewlux Luminescent
Media consisted of phenol red free DMEM + 5% equine serum (Hyclone # SH30072.03 ), 5% supplemented Bovine Calf Serum (Hyclone # SH30074.03 ), 1x pen/strep, no G418
Control columns: 1 = DMSO, 2= 2 uM teb dilns (1:1), 4 = 100 nM Teb inducer. Sample columns received 100 nM Teb.

Row | Structure (SMILES) | cytoprotection (ATP increase) | Potency
1 | NCCC(=O)c1ccccc1N | -7.14% | 
2 | COc1cccc([C@@H]2Oc3ccc(Br)cc3C(=O)[C@H]2OC(=O)NCc2ccc3c(c2)OCO3)c1 | -21.2% | 
3 | COCCNc1nc(-c2ccccc2)nc2c1oc1ccccc12 | 13.7% [at 10 µM] | 
4 | O=C(c1cc2ccccc2o1)N1CCN(Cc2ccccc2)CC1 | -59.7% | 
5 | CSCCC(=O)N1CCCC(CNC(=O)c2ccccc2Cl)C1 (centres undefined) |  | 2.82 µM (active)
6 | COc1cccc(-c2cc(=O)c3cc(NC(=O)c4ccc(C)cc4)ccc3[nH]2)c1 | -326% | 
7 | COC(=O)C1=C(C(=O)OC)[C@@H]2N(C)c3ccccc3[C@@]23C[C@@H](C(=O)OC)N(C(=O)c2ccco2)C3=N1 | -6.19% [at 10 µM] | 
8 | CN(C)Cc1ccccc1C1(O)c2ccccc2CSc2ccccc21 (centres undefined) | -4.28% | 
9 | O=c1c(O)c(Br)ccc2c(Br)c(O)c(O)c(O)c12 | -29.5% | 
10 | C=CC1=C2C=C(C3CC3)N(C(CO)CO)C=C2C(=O)C(C)(OC(=O)c2ccco2)C1=O (centres undefined) | -26.7% [at 10 µM] | 
11 | CC(N)(C(=O)O)c1ccc(-c2nn[nH]n2)cc1 (centres undefined) | -10.3% | 
12 | CC[C@H](C)[C@@H](NC(=O)O[C@@H]1C(=O)c2cc(OC)ccc2O[C@H]1c1cccc(OC)c1)C(=O)OC | -40.8% | 
13 | CCOC(=O)c1c(NC(=O)CSc2nnc(CNc3ccc(C)cc3C)o2)sc(C)c1C | 33% [at 10 µM] | 
14 | S=C(NCCCc1cnc[nH]1)NCCCN(Cc1ccc(Cl)c(Cl)c1)c1ccc(Br)cn1 | -350% | 
15 | C=CCN1c2ccccc2[C@]23C[C@@H](C(=O)OC)N(S(=O)(=O)c4ccc([N+](=O)[O-])cc4)C2=NC(C(=O)OC)=C(C(=O)OC)[C@H]13 | -23.4% [at 10 µM] | 
16 | COCCN(C(=O)c1ccccc1F)c1c(N)n(Cc2ccccc2)c(=O)[nH]c1=O | 6.32% | 
17 | O=C1c2ccccc2NC(c2ccc(-c3cccc(Cl)c3)o2)N1O (centres undefined) | -70.6% [at 10 µM] | 
18 | C/C=C(\C)C(=O)O[C@H]1CC(C)=C2C(=O)C=C(C)C2[C@@H]2OC(=O)[C@@](C)(OC(=O)C=C(C)C)C21 (some centres undefined) | 11.5% | 
19 | COC(=O)c1cc(NC(=O)CN2CCN(C(C)=O)CC2)cc(C(=O)OC)c1 | -18.4% | 
20 | COc1cc(OC)c2c(c1)OC(=O)CC2c1cc(OC)c(OC)c(OC)c1 (centres undefined) | 10.6% | 
21 | COc1cc2c(cc1OC)CC(=O)N(CCCN(C)C[C@H]1Cc3cc(OC)c(OC)cc31)CC2 | 32.3% | 
22 | Cc1csc(-c2nc3ccccc3n2C)n1 | -116% [at 1.9 µM] | 

Row | Structure (SMILES) | cytoprotection (ATP increase) | Potency
23 | CNC(=O)C1(C)C=CC2(CCCCC2)N1C(C)=O (centres undefined) | 20.6% | 
24 | O=C(/C=C/c1cccc(F)c1)NC1CC1 | 25.8% | 
25 | C[C@H](NC(=O)c1nc[nH]c1C(=O)N[C@@H](C)C(=O)OC(C)(C)C)C(=O)OC(C)(C)C | 22% [at 10 µM] | 
26 | NC(=O)c1sc(-c2ccsc2)cc1N | -22.8% | 
27 | CCN1C(=O)N[C@@H](c2ccccc2)C(C(=O)OC)=C1C | -11.9% [at 10 µM] | 
28 | CC[C@@]12C=C(/C=C/c3ccccc3)[C@](CC)(C1)[C@H](c1ccccc1)CC2=O | -0.493% | 
29 | C=CC(C1=CC(=O)C=CC1=O)c1ccc(O)cc1 (centres undefined) | 14.6% | 
30 | COCOc1cc(OC)ccc1C(=O)/C=C/c1ccc([N+](=O)[O-])cc1 | -28.1% | 
31 | COc1ccc(-c2nc3c(c4c2C[C@H](c2ccccc2)OC4)CN(C(=O)C2CC2)CC3)c(C)c1 | 6.89% [at 10 µM] | 
32 | COc1cccc(CC(=O)N2CCc3nc(COc4ccccc4)c4c(c3C2)CO[C@@H](C)C4)c1 | 16.2% [at 10 µM] | 
33 | COc1ccc(NC(=S)NC2CCS(=O)(=O)C2)cc1 (centres undefined) | 2.72% [at 0.074 µM] | 
34 | CC(=O)CC(c1ccccc1)C1C(=O)Oc2ccccc2C1=O (centres undefined) | 19% | 
35 | COC(=O)CC1c2ccccc2C(Cc2ccc(OC)cc2)=C(C)N1C(=O)OC (centres undefined) | -4.91% [at 10 µM] | 
36 | O=C(Nc1cccc(C(F)(F)F)c1)c1cc(Br)cc(Br)c1O | -60.4% | 
37 | CC(C)(C)OC(=O)NCCCCC1=CC2=CC(=O)C(C)(OC(=O)c3cccs3)C(=O)C2=CO1 (centres undefined) | -20.7% | 
38 | COC(=O)N1C(/C=C/C=C/c2ccc(OC)cc2)=Cc2ccccc2C1CC(C)=O (centres undefined) | -21.1% [at 10 µM] | 
39 | O=C(Cn1cnc2c(nnn2Cc2ccc(F)cc2)c1=O)NCc1ccc2c(c1)OCO2 | 7.52% [at 10 µM] | 
40 | COc1ccc(C(C)=O)cc1CN1C(=O)NC2(CCCCC2C)C1=O (centres undefined) | -14.3% | 
41 | COCCCNC(=O)Cn1cc(/C=C(\C#N)C(=O)N2CCN(c3ccccc3)CC2)c2ccccc21 | 1.65% [at 10 µM] | 
42 | Cc1ccc(S(=O)(=O)N2CCC(=O)N([C@H](COCc3ccccc3)Cc3ccccc3)CC2)cc1 | -2.62% | 
43 | CCCCC/C=C\C/C=C\CCCCCCCCCC(=O)NCC(=O)O | 2.32% | 
44 | CC(Nc1oc(-c2ccccc2)nc1-c1ccccc1)c1ccccc1 (centres undefined) | -70.1% | 
